Compound activity: PubChem BioAssay, several laboratories
Sampled rows, rich in hits. Any-hit rate of the full collection: about 2.8%.
JMJD2C inh = blocks human GASC-1 demethylase activity. Q9H3R0. inhibition, % at 2.35 µM. GST-JMJD2C(1-420) H3K9me3 demethylation, DELFIA europium. actives 0.069% (n = 330,000);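 active means more than half of a compound's replicate wells show inhibition beyond 50%, single wells judged on their own value; inconclusive means some, but no more than half, of replicates pass 50% inhibition; inactive means no replicate passes 50% inhibition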;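 further: signal counts dimethyl H3K9 product captured on neutravidin plate; 0% = median of DMSO wells and 100% = 0.3 times that DMSO median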
NR1D1 modulator = modulates human Rev-erb alpha binding to DNA. actives 0.79% (n = 370,000). activity, % at 10 µM. P20393. AID 1259318. Rev-erbα–FITC-DNA binding, fluorescence polarization, 90 min;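 active means activity above about 14%, limit read from the data; passing the limit was not always enough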;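 further: 0% = DMSO wells with 35 nM protein and 100% = DMSO wells with 750 nM protein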
PP1 inh = PP1-alpha (human) inhibition in PP5 counter-screen; P62136; purified PP1alpha, OMFP fluorescence; inhibition, % at 6.7 µM; actives 0.9% (n = 320,000);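 active means inhibition above the mean inhibition of all tested compounds plus 3 SD, computed separately for each screening campaign, cut at about 15% in these data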
Target sequence (P62136 whole entry, looked up): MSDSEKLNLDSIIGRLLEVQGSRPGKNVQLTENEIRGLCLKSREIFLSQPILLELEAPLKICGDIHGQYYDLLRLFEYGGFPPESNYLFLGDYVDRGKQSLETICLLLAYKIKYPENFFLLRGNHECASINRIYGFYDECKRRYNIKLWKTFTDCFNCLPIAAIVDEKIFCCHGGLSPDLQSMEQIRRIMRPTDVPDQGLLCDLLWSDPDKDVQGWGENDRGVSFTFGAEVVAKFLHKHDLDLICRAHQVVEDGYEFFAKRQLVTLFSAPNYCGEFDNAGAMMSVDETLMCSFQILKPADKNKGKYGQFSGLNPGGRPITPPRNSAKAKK
PP5 inh = PP5 (human) phosphatase inhibition; P53041; purified PP5c, OMFP substrate fluorescence; inhibition, % at 6.7 µM; actives 0.18% (n = 320,000);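 active means inhibition above the campaign's mean inhibition across all tested compounds plus 3 SD, cut at about 9.5% in these data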;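 further: 0% = DMSO only and 100% = 100 µM cantharidin control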
proKLK7 act = activators of human kallikrein-7 zymogen; AID 652039; actives 0.9% (n = 370,000); purified proKLK7, EDANS-DABCYL substrate fluorescence; 100% is mature enzyme control, 0% vehicle; activation, % at 7 µM;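 active means activation above the mean of all tested compounds plus 3 SD, computed per campaign excluding outliers beyond control limits, cut at about 13% in these data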
Target sequence (P49862 whole entry, looked up): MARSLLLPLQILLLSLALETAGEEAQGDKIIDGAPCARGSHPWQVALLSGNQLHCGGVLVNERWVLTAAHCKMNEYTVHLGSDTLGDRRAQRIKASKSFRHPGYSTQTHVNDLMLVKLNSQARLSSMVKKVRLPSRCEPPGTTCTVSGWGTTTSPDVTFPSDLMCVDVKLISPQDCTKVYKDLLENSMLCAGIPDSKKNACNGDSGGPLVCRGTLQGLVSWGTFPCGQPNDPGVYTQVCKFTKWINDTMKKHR
PG9 Ab binder = binds the HIV-1 gp120 antibody PG9; TR-FRET gp120-PG9 antibody binding; inhibition, % at 6.7 µM; actives 0.43% (n = 360,000); AID 624416; in the data active means inhibition above about 8.5%
PP1 inh confirm = confirmation of human PP1 phosphatase inhibitors. shares compounds with PP1 inh. purified PP1alpha, OMFP substrate fluorescence. inhibition, % at 6.7 µM. actives 52% (n = 1,900). AID 2358;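 active means mean PP1 inhibition above a set limit taken from the earlier primary screen, cut at about 15% in these data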
PP5 counter = inhibits human PP5 phosphatase in PP1 counter-screen; shares compounds with PP1 inh; purified PP5c, OMFP fluorescence; inhibition, % at 6.7 µM; actives 4% (n = 1,900);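 active means mean PP5 inhibition over triplicate wells above about 9.5% taken from the earlier PP1 screen, limit read from the data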
PG9 binder conf = confirmation of small molecules binding HIV-1 gp120 antibody PG9; shares compounds with PG9 Ab binder; TR-FRET PG9 antibody binding, biochemical; inhibition, % at 6.7 µM; actives 90% (n = 1,500); AID 651571; in the data active means inhibition above about 9%
PGV04 Ab binding = counter-screen for PG9 binders: binding control antibody PGV04; inhibition, % at 6.7 µM; shares compounds with PG9 Ab binder; actives 95% (n = 1,500); AID 651604; TR-FRET PGV04 antibody-gp120 binding, biochemical; in the data active means inhibition above about 9.5%
PG9 bind DR = PG9 antibody binding, dose response | AID 651848 | IC50, µM | shares compounds with PG9 Ab binder | TR-FRET PG9 antibody-gp120 binding inhibition | 95 tested, under 10 active; in the data active means IC50 below about 10 µM
PGV04 DR counter = PGV04 binding, dose response counter-screen; shares compounds with PG9 Ab binder; TR-FRET binding to control antibody PGV04; IC50, µM; actives 20% (n = 95); AID 651937
PG126 DR counter = binds control antibody PG126 in PG9 counter-screen | shares compounds with PG9 Ab binder | TR-FRET binding to antibody PG126, counterscreen | IC50, µM | actives 20% (n = 95)
proKLK7 act conf = confirmation of human kallikrein-7 zymogen activators; AID 686949; purified proKLK7, EDANS-DABCYL substrate fluorescence; scaled: vehicle 0, mature enzyme 100; actives 68% (n = 3,200); shares compounds with proKLK7 act; activation, % at 7 µM;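 active means activation, as change over the incubation, above the mean of all tested compounds plus 3 SD, cut at about 13% in these data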
EDANS-DABCYL int = optically interferes with EDANS-DABCYL signal, flagging KLK7 hits; shares compounds with proKLK7 act; EDANS-DABCYL substrate fluorescence interference, no enzyme, 4 h; solvent 0%, active enzyme control 100%; activation, % at 7 µM; actives 80% (n = 3,200); AID 686952;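 active means activation above the all-compound mean plus 3 SD, ignoring values outside control-based bounds, cut at about 4.8% in these data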;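 further: value is the 4 h activation minus the activation read at time zero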
NR1D1 mod conf = Rev-erb alpha (human) modulation, hit confirmation. shares compounds with NR1D1 modulator. Rev-erb alpha FITC-DNA binding, fluorescence polarization, 90 min. activation, % at 25 µM. actives 61% (n = 3,000). AID 1259319;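 active means activation at or above a set limit, or at least 3 SD above the negative control mean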;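 further: 0% = 35 nM protein with DMSO and 100% = 750 nM protein high control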
RORg DNA counter = affects RORgamma DNA binding in a Rev-erb alpha counter-screen. shares compounds with NR1D1 modulator. purified RORgamma protein-FITC-DNA binding, fluorescence polarization. IC50, µM. actives 8% (n = 910). AID 1259320;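 active means Compounds whose fitted half-maximal concentration for disrupting protein-DNA binding is below 10 micromolar; the record names Rev-erb in its text, so the target is in doubt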
* marks the source's active call; other numbers are inactive results; i = inactive; ? = inconclusive; . = no result shown; + = active, no number. Unless noted, no stated cut-off is given here; in the data, active means IC50 below about 9 µM; inactive means the rest.

SMILES | JMJD2C inh | NR1D1 modulator | PP1 inh | PP5 inh | proKLK7 act | PG9 Ab binder | PG9 binder conf | PGV04 Ab binding | others
CCN(CC)CCCN1C=C2C(=O)C(C)(OC(=O)CCC(=O)OC)C(=O)C(Br)=C2C=C1c1ccc(OC)cc1 (stereo not drawn) | 3 | -5 | 8 | 4 | 4 | 0 | . | .
CCN(CC)C(=O)CSc1ncnc2c(-c3cccs3)nsc12 | 27 | -26 | 25* | 3 | -5 | -1 | . | . | PP1 inh confirm=6;PP5 counter=-3
COc1ccccc1C(=O)Nc1ccc2oc(-c3ccc(F)cc3)nc2c1 | -5 | 36* | 19* | -1 | 0 | 0 | . | . | PP1 inh confirm=12;PP5 counter=-7;NR1D1 mod conf=33*;RORg DNA counter=i
CC(CO)(CO)NC(=O)c1ccc(C#Cc2cccc(F)c2)cn1 | . | -5 | . | . | 1 | . | . | .
Cc1ccc2nc(NC(=O)C3CCN(S(=O)(=O)c4cc([N+](=O)[O-])ccc4Cl)CC3)sc2c1 | -2 | -4 | 20* | 1 | 0 | 1 | . | . | PP1 inh confirm=26*;PP5 counter=3
O=C(/C=C/c1ccc(OCCCF)cc1)Nc1ccnc(-c2cccnc2)n1 | 2 | 24* | 22* | -1 | -2 | 8 | . | . | PP1 inh confirm=22*;PP5 counter=-4;NR1D1 mod conf=22*
COC(=O)c1ccc(C2/C(=C(\O)c3ccc(OC)c(C)c3)C(=O)C(=O)N2c2cc(C)on2)cc1 (stereo not drawn) | 2 | -6 | 19* | 2 | 0 | 8.7* | 14* | 19* | PP1 inh confirm=16*;PP5 counter=-6
Cc1nonc1NC(=O)CSc1nc2c(C)cccc2cc1C#N | -3 | 81* | -5 | 0 | 0 | 9.8* | 42* | 66* | NR1D1 mod conf=73*;RORg DNA counter=>40
Cc1cc(C)c2nc(SCC(=O)N3CC(=O)Nc4ccccc43)c(C#N)cc2c1 | -9 | 98* | 10 | 0 | 1 | 13* | 11* | 24* | NR1D1 mod conf=64*;RORg DNA counter=>40
COc1ccc(C(=O)NCCCn2ccnc2)cc1 | -6 | 1 | -1 | 3 | -1 | 3 | . | .
CCN(CC)C(=O)CSc1ncnc2sccc12 | -2 | 1 | 0 | 3 | 0 | -1 | . | .
CN1C(=S)N(c2cccnc2)C(=O)/C1=C\c1ccc(N(C)C)cc1 | -4 | 7 | . | . | 0 | -4 | . | .
Cc1nc(SCC(=O)NCCc2ccccc2)c2oc3ccccc3c2n1 | 13 | + | 0 | -1 | 0 | 26* | 88* | 74* | PG9 bind DR=3.4*;PGV04 DR counter=2.4*;PG126 DR counter=2.3*;NR1D1 mod conf=+;RORg DNA counter=>40
N#Cc1ccc(NC(=O)OC2CC3CC2[C@H]2CCCCN2C3)cc1 (stereo partly drawn) | . | 1 | . | . | 0 | . | . | .
COC(=O)c1sccc1NC(=O)c1ccc2c(c1)OCO2 | -6 | -3 | -3 | 3 | 0 | 0 | . | .
CC(=O)CSc1ncnc2c1oc1ccccc12 | 10 | -4 | 2 | 2 | 0 | -21 | . | .
Cc1ccc(Cn2cc(COC(=O)Nc3ccc(F)cc3)nn2)cc1 | . | -2 | . | . | 0 | . | . | .
O=C(OCc1cn(Cc2ccccc2C(F)(F)F)nn1)N1CCOCC1 | . | 6 | . | . | 1 | . | . | .
O=S1(=O)c2ccc(N3CCC[C@H]3CO)cc2O[C@@H]2CCN1C2 | . | -1 | . | . | 0 | . | . | .
CCCCNC(=O)N1CCC(c2nc3ccc(Cl)cc3[nH]2)CC1 | . | -3 | . | . | 0 | . | . | .
Cc1[nH]c2ccccc2c1CC(=O)Nc1ccc(Nc2cccnc2)c(-c2ccc(Oc3ccccc3)cc2)c1 | . | -2 | . | . | -3 | 1 | . | .
COc1ccc(S[C@]2(C(=O)N3CCCC3)CC(=O)N(S(=O)(=O)c3ccc(F)cc3)[C@@H]2c2ccc(OC)cc2)cc1 | . | -2 | . | . | 0 | . | . | .
CC1(C)C=C2C(=NN(c3ccccc3)C(N)=C2C#N)CO1 | 7 | 19* | 33* | 1 | 0 | -1 | . | . | PP1 inh confirm=1;PP5 counter=59*;NR1D1 mod conf=11
CCc1ccc(Nc2n[n+](-c3ccccc3)c(-c3ccc(N(CC)CC)cc3)s2)cc1 | -1 | 5 | 24* | 1 | -1 | 9.7* | 18* | 11* | PP1 inh confirm=10;PP5 counter=-2;PG9 bind DR=>67;PGV04 DR counter=>67;PG126 DR counter=>67
NC(=O)c1ccccc1N=Cc1ccccn1 | -9 | -5 | 0 | 0 | 3 | -2 | . | .
SMILES | JMJD2C inh | NR1D1 modulator | PP1 inh | PP5 inh | proKLK7 act | PG9 Ab binder | PG9 binder conf | PGV04 Ab binding | others
CC(C)c1ccc(-c2c(C#N)c(N)nc(SCC(=O)N3CCCCC3)c2C#N)cc1 | 10 | 83* | -3 | 0 | 1 | 42* | 69* | 66* | PG9 bind DR=6*;PGV04 DR counter=3.4*;PG126 DR counter=4*;NR1D1 mod conf=69*;RORg DNA counter=>40
CCOC(=O)CNC(=O)CSc1nnc(-c2cccs2)o1 | . | -8 | . | . | 0 | . | . | .
COc1ccc(Cl)cc1C(=O)Nc1cccc(-c2ccc3nncn3n2)c1 | -2 | 128* | 51* | 1 | -13 | 4 | . | . | PP1 inh confirm=45*;PP5 counter=0;NR1D1 mod conf=183*;RORg DNA counter=>40
COc1ccc(CN2C(=O)Cc3c2nc(N)c2c(N)nc(N4CCOCC4)c(C#N)c32)cc1 | ? | -2 | 18* | 6 | 55* | -3 | . | . | PP1 inh confirm=4;PP5 counter=14*;proKLK7 act conf=-48;EDANS-DABCYL int=-49
O=C(OCc1cn(Cc2cccc(F)c2)nn1)N1CCOCC1 | . | -2 | . | . | 0 | . | . | .
Cc1cccc(NC(=O)CNC(=O)c2sc3ccccc3c2Cl)n1 | 0 | 7 | 22* | -2 | 0 | 12* | 4 | 41* | PP1 inh confirm=3;PP5 counter=-4
